# Assay results from the supplement of paper PMC3656093.
# ± gives the standard deviation of the averaged measurements. In all, about 1,900 compounds were measured (“CD40L-induced NF-kB luciferase activity, plate-corrected, relative to DMSO (0) and IKK inhibitor VII (-100) controls”: median about 0.032, lowest 2% from about -26 on). For the sample, the lowest values were picked, then their nearest neighbours and some compounds at random.
# System: BL2-NFkB-Luc
# Assay: CD40L-induced NF-kB luciferase activity, plate-corrected, relative to DMSO (0) and IKK inhibitor VII (-100) controls (% normalized activity); higher = more NF-kB reporter activity (less inhibition)
# Conditions: 9.4 µM; stimulus: tCD40L 64 ng/ml; 4.5 h
# Experimental: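 BL2 B cells with a stable NF-kB response-element luciferase reporter (BL2-NFkB-Luc), 384-well. Cells were pre-incubated with compound at 9.4 uM for 1 h at 37 C, then stimulated with 64 ng/ml trimerized CD40L for 4.5 h; luciferase was read with Steady-Glo. Signal was normalised per plate in Genedata (median DMSO neutral control = 0, median IKK inhibitor VII at 50 uM = -100) with Assay Median plate-pattern correction; duplicate plates.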
row,Structure (SMILES),CD40L-induced NF-kB luciferase activity
1,CC(=O)O[C@H]1CSC[C@H]1NC(=O)c1ccccc1,2.65 ± 7.7
2,CCNC(=O)c1c(N)sc2c1CCCCC2,2.16 ± 2.4
3,COc1cc2c(cc1OC)C(c1cc3ccccc3oc1=O)=NC(C)(C)C2,-0.782 ± 0.12
4,CCOC(=O)C(=O)N1CCN(c2ccccc2OC)CC1,-1.99 ± 1.9
5,CCCCC[C@H](O)/C=C/[C@@H]1[C@@H](CCCCCCC(=O)O)[C@@H](O)C[C@H]1O,-29.5 ± 5.2
6,COc1cc(OC)cc(C(C)=O)c1,-2.98 ± 1.2
7,Cc1ccc2c(c1)c(=O)c1c3n2CCN(C(=O)CCl)C3CC1 (stereo unspecified),-2.91 ± 2.5
8,O=C(COc1ccc(F)cc1)OCCN1CCOCC1,0.903 ± 1.5
9,COc1ccc(C2=CC(=O)C=CC2=O)cc1,-5.93 ± 5.3
10,C[C@]12CC[C@H]3[C@@H](CCC4=CC(=O)CC[C@@]43C)[C@@H]1CC[C@@H]2C(=O)CO,-4.85 ± 1.2
11,COc1cccc(NC(=O)C2CC(=O)OC23CCOC(C)(C)C3)c1 (stereo unspecified),4.32 ± 4.7
12,Nc1nnc(CSCc2ccc(Cl)cc2Cl)s1,11.4 ± 2.5
13,O=C1c2ccccc2N2C(=O)c3ccccc3C2N1Cc1ccco1 (stereo unspecified),-3.98 ± 15
14,Cc1ccc(C(=O)NC(=S)NCCCN2CCOCC2)cc1,8.31 ± 1.3
15,CC(=O)[C@H]1CC[C@H]2[C@@H]3CCC4=CC(=O)CC[C@]4(C)[C@H]3[C@H](O)C[C@]12C,-10.6 ± 14
16,C[C@@H]1C[C@H]2[C@@H]3CCC4=CC(=O)C=C[C@]4(C)[C@@]3(F)[C@@H](O)C[C@]2(C)[C@@]1(O)C(=O)COP(=O)(O)O,-2.27 ± 0.67
17,Cc1cccc(N2CCN(C(=S)c3ccccc3)CC2)c1,6.51 ± 2.4
18,O=C(c1ccc([N+](=O)[O-])cc1)N1CCSC1c1ccccc1Cl (stereo unspecified),4.04 ± 5
19,COc1ccc(/C=C/C(=O)Nc2ccccc2C(=O)O)cc1OC,-57.1 ± 1.6
20,OC(COCc1ccccc1)CN1CCN(Cc2ccc3c(c2)OCO3)CC1 (stereo unspecified),-0.97 ± 0.41
21,Cc1ccc2c(c1)C(O)(c1c(C)[nH]c3ccccc13)C(=O)N2 (stereo unspecified),3.92 ± 8.9
22,CC(C)Cc1ccc(C(C)C(=O)O)cc1 (stereo unspecified),2.3 ± 5
23,O=C1CCCC(=O)C1=Cc1c[nH]c2ccccc12,-7.53 ± 0.79
24,COc1ccc(NC(=S)N2CCN(CCN3C(=O)c4cccc5cccc(c45)C3=O)CC2)cc1,1.19 ± 0.65
25,Nc1ccn([C@@H]2O[C@H](CO)[C@@H](O)[C@@H]2O)c(=O)n1,-30.5 ± 2.4
26,COC(=O)CSc1nc2ccc(N)cc2s1,0.507 ± 4.2

row,Structure (SMILES),CD40L-induced NF-kB luciferase activity
1,CC(C)C1CC(CCNCc2ccc(N(C)C)cc2)(c2ccccc2)CCO1 (stereo unspecified),-4.73 ± 11
2,O=C1CCCCCN1Cc1ccccc1,3.92 ± 5.3
3,COc1cccc(CN2CCN(C(=O)c3ccc(-c4ccccc4)cc3)CC2)c1,-7.33 ± 1.1
4,O=c1cnn([C@@H]2O[C@H](CO)[C@@H](O)[C@H]2O)c(=O)[nH]1,10.5 ± 4.8
5,CC(=O)O[C@H]1C(=O)[C@@]2(C)[C@H]([C@H](OC(=O)c3ccccc3)[C@]3(O)C[C@H](OC(=O)[C@H](O)C(NC(=O)c4ccccc4)c4ccccc4)C(C)=C1C3(C)C)[C@]1(OC(C)=O)CO[C@@H]1C[C@@H]2O (stereo partly specified),-33.4 ± 1.3
6,CC1CNCCN1S(=O)(=O)c1cccc2cnccc12 (stereo unspecified),-26.1 ± 6.3
7,CCc1cc(=O)oc2cc(OCc3nn[nH]n3)ccc12,-0.362 ± 2.4
8,Cc1oc(C=NNC(=O)CC2(C)OCCO2)cc1Br,-0.742 ± 2.4
9,O=C(Nc1ccc(N2CCOCC2)cc1)c1ccc(-c2ccccc2[N+](=O)[O-])o1,17.3 ± 0.45
10,c1ccc(Cn2nnc3cnccc32)cc1,3.11 ± 1.1
11,O=C(Nc1c(C(=O)O)[nH]c2ccccc12)NC1CCCCC1,-0.728 ± 0.3
12,O=C(NCCC(c1ccccc1)c1ccco1)c1cccs1 (stereo unspecified),24.9 ± 2.2
13,CN(C)CCOc1ccccc1Cc1ccccc1,0.196 ± 5
14,N/C(=N\OC(=O)c1cccc(Br)c1)c1ccncc1,2.67 ± 0.79
15,COc1cccc(OC)c1C(=O)Nc1nc2ccc([N+](=O)[O-])cc2s1,3.34 ± 5.3
16,O=C1C(O)CC2c3ccccc3CC3(CCCC3)N12 (stereo unspecified),2.45 ± 2.2
17,COc1ccc(OCc2cccc(C(=O)NN)c2)cc1,-59.1 ± 2.2
18,C=C(C)c1nc2cc(OC)c(OC)cc2c(=O)o1,-30.6 ± 9.3
19,CC(=O)OCC(=O)[C@@]1(O)CC[C@H]2[C@@H]3CCC4=CC(=O)CC[C@]4(C)[C@H]3[C@@H](O)C[C@@]21C,-31.1 ± 6.7
20,C[C@]12CCC(=O)C=C1CC[C@@H]1[C@@H]2CC[C@@]2(C)[C@H]1CC[C@]2(O)C(=O)CO,-8.87 ± 3.8
21,CC(=O)Oc1ccc(C2OC(=O)c3ccccc3N2C(C)=O)cc1 (stereo unspecified),-32.9 ± 1
22,Cc1ccc(OCc2nc(-c3cccnc3)no2)cc1C,34.5 ± 7.5
23,Cc1oc2ccc(OC(=O)c3cccs3)cc2c1C(=O)OC(C)C,6.48 ± 1
24,COc1ccc(CC(=O)Nc2cccc(C(=O)Nc3ccccc3C(=O)O)c2)cc1OC,-2.42 ± 3.4
25,C[C@H]1C[C@H]2[C@@H]3CCC4=CC(=O)C=C[C@]4(C)[C@@]3(Cl)[C@@H](O)C[C@]2(C)[C@@]1(O)C(=O)CO,-25.6 ± 2.2
